Laboratory results published in PubChem BioAssay AID1159580 (chemical genetic matrix, 2015).
Where “and” joins values, the source holds several entries; their conditions need not be identical. Equal values may be shown once. The campaign covered roughly 5,500 compounds. About 2,000 (36%) were called active. About 18% were inconclusive and are not listed. The list shows a part of the results. Unmarked numbers belong to inactive results. No stated cut-off is given here; in the data, active means normalized growth mostly below about 0.91 (no sharp cut-off); inconclusive means no clear call, values can overlap the other calls; inactive means mostly above about 0.92.

Experiment: chemical genetic growth profiling, strain panel (AID 1159580);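 further: tested at 20 µM; growth read once vehicle control cultures reached saturation at 30 °C; 1 = growth at the plate median or of vehicle wells; lower values mean less growth of the strain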
Settings: growth OD

NC(N)=NC(=O)c1nc(Cl)c(N)nc1N
normalized growth (S. cerevisiae deletion strains, locus YKL009W, strain mrt4, hits give low values): 1.03 | normalized growth (S. cerevisiae deletion strains, locus YKL068W, hits give low values): 1 | normalized growth (S. cerevisiae deletion strains, locus YKL085W, strain MDH1 (second series), hits give low values): 1.01 | normalized growth (S. cerevisiae deletion strains, locus YKL085W, strain MDH1, hits give low values): 1.01 | normalized growth (S. cerevisiae deletion strains, locus YKL160W, strain elf1, hits give low values): 1.02 | normalized growth (S. cerevisiae deletion strains, locus YKL190W, strain CNB1, hits give low values): 0.994 | normalized growth (S. cerevisiae deletion strains, locus YKR001C, strain vps1, hits give low values): 1.02 | normalized growth (S. cerevisiae deletion strains, locus YKR026C, strain gcn3, hits give low values): 1.03 | normalized growth (S. cerevisiae deletion strains, locus YKR091W, strain srl3, hits give low values): 1.03 | normalized growth (S. cerevisiae deletion strains, locus YLL001W, strain dnm1, hits give low values): 1.02 | normalized growth (S. cerevisiae deletion strains, locus YLL026W, hits give low values): 1.02 | normalized growth (S. cerevisiae deletion strains, locus YLL041C, strain sdh2, hits give low values): 1 | normalized growth (S. cerevisiae deletion strains, locus YLR027C, strain aat2, hits give low values): 1.02 | normalized growth (S. cerevisiae deletion strains, locus YLR039C, strain RIC1, hits give low values): 1.31 | normalized growth (S. cerevisiae deletion strains, locus YLR058C, strain SHM2, hits give low values): 1.01 | normalized growth (S. cerevisiae deletion strains, locus YLR102C, strain apc9, hits give low values): 1 | normalized growth (S. cerevisiae deletion strains, locus YLR113W, strain HOG1, hits give low values): 1.03 | normalized growth (S. cerevisiae deletion strains, locus YLR221C, strain rsa3, hits give low values): 1.03 | normalized growth (S. cerevisiae deletion strains, locus YLR258W, strain gsy2, hits give low values): 1.02 | normalized growth (S. cerevisiae deletion strains, locus YLR262C, strain YPT6 (second series), hits give low values): 1.02 | normalized growth (S. cerevisiae deletion strains, locus YLR262C, strain YPT6, hits give low values): 1.41 [resistant] (active) | normalized growth (S. cerevisiae deletion strains, locus YLR268W, strain sec22, hits give low values): 1.05 | normalized growth (S. cerevisiae deletion strains, locus YLR320W, strain mms22, hits give low values): 1.01 | normalized growth (S. cerevisiae deletion strains, locus YLR330W, strain CHS5, hits give low values): 1.01 | normalized growth (S. cerevisiae deletion strains, locus YLR342W, strain FKS1 (second series), hits give low values): 0.893 | normalized growth (S. cerevisiae deletion strains, locus YLR342W, strain FKS1, hits give low values): 1.03 | normalized growth (S. cerevisiae deletion strains, locus YLR357W, strain rsc2, hits give low values): 1.02 | normalized growth (S. cerevisiae deletion strains, locus YLR370C, strain arc18, hits give low values): 1.01 | normalized growth (S. cerevisiae deletion strains, locus YLR371W, strain rom2, hits give low values): 1.03 | normalized growth (S. cerevisiae deletion strains, locus YLR384C, strain iki3, hits give low values): 1.03 | normalized growth (S. cerevisiae deletion strains, locus YLR418C, strain cdc73, hits give low values): 0.94 | normalized growth (S. cerevisiae deletion strains, locus YML016C, strain PPZ1, hits give low values): 1.01 | normalized growth (S. cerevisiae deletion strains, locus YML032C, strain rad52, hits give low values): 1.01 | normalized growth (S. cerevisiae deletion strains, locus YML120C, strain ndi1, hits give low values): 1.01 | normalized growth (S. cerevisiae deletion strains, locus YML124C, strain tub3, hits give low values): 1.02 | normalized growth (S. cerevisiae deletion strains, locus YMR058W, strain fet3, hits give low values): 1.01 | normalized growth (S. cerevisiae deletion strains, locus YMR078C, strain ctf18, hits give low values): 1.02 | normalized growth (S. cerevisiae deletion strains, locus YMR125W, strain sto1, hits give low values): 1.02 | normalized growth (S. cerevisiae deletion strains, locus YMR129W, hits give low values): 1 | normalized growth (S. cerevisiae deletion strains, locus YMR205C, strain PFK2, hits give low values): 1.02 | normalized growth (S. cerevisiae deletion strains, locus YMR223W, strain ubp8, hits give low values): 1.01 | normalized growth (S. cerevisiae deletion strains, locus YMR231W, strain pep5, hits give low values): 1.02 | normalized growth (S. cerevisiae deletion strains, locus YMR307W, strain GAS1, hits give low values): 1.02 and 0.992 | normalized growth (S. cerevisiae deletion strains, locus YNL067W, strain RPL9B, hits give low values): 1 | normalized growth (S. cerevisiae deletion strains, locus YNL071W, strain lat1, hits give low values): 1.01 | normalized growth (S. cerevisiae deletion strains, locus YNL128W, strain TEP1, hits give low values): 0.981 | normalized growth (S. cerevisiae deletion strains, locus YNL153C, strain GIM3, hits give low values): 1 | normalized growth (S. cerevisiae deletion strains, locus YNL175C, strain NOP13, hits give low values): 0.994 | normalized growth (S. cerevisiae deletion strains, locus YNL183C, strain NPR1, hits give low values): 0.948 | normalized growth (S. cerevisiae deletion strains, locus YNL197C, strain WHI3, hits give low values): 0.992 | normalized growth (S. cerevisiae deletion strains, locus YNL209W, strain ssb2, hits give low values): 1 | normalized growth (S. cerevisiae deletion strains, locus YNL224C, strain SQS1, hits give low values): 1 | normalized growth (S. cerevisiae deletion strains, locus YNL233W, strain BNI4, hits give low values): 1 | normalized growth (S. cerevisiae deletion strains, locus YNL248C, strain rpa49, hits give low values): 1.03 | normalized growth (S. cerevisiae deletion strains, locus YNL250W, strain rad50, hits give low values): 1.02 | normalized growth (S. cerevisiae deletion strains, locus YNL271C, strain bni1, hits give low values): 1.03 | normalized growth (S. cerevisiae deletion strains, locus YNL298W, strain CLA4, hits give low values): 1.02 | normalized growth (S. cerevisiae deletion strains, locus YNL307C, strain MCK1, hits give low values): 1.01 | normalized growth (S. cerevisiae deletion strains, locus YNL322C, strain KRE1 (second series), hits give low values): 1.02 | normalized growth (S. cerevisiae deletion strains, locus YNL322C, strain KRE1, hits give low values): 1.01 | normalized growth (S. cerevisiae deletion strains, locus YNR049C, strain mso1, hits give low values): 1.02 | normalized growth (S. cerevisiae deletion strains, locus YNR052C, strain pop2, hits give low values): 1.01 | normalized growth (S. cerevisiae deletion strains, locus YOL006C, strain TOP1, hits give low values): 0.949 | normalized growth (S. cerevisiae deletion strains, locus YOL012C, strain htz1): 1.27 | normalized growth (S. cerevisiae deletion strains, locus YOL147C, strain pex11, hits give low values): 1.02 | normalized growth (S. cerevisiae deletion strains, locus YOR001W, strain rrp6, hits give low values): 1.03 | normalized growth (S. cerevisiae deletion strains, locus YOR061W, strain CKA2, hits give low values): 1.01 | normalized growth (S. cerevisiae deletion strains, locus YOR069W, strain VPS5, hits give low values): 1 | normalized growth (S. cerevisiae deletion strains, locus YOR070C, strain gyp1, hits give low values): 1.01 | normalized growth (S. cerevisiae deletion strains, locus YOR080W, strain dia2, hits give low values): 1.04 | normalized growth (S. cerevisiae deletion strains, locus YOR083W, strain WHI5 (second series), hits give low values): 1.01 | normalized growth (S. cerevisiae deletion strains, locus YOR083W, strain WHI5, hits give low values): 1.04 | normalized growth (S. cerevisiae deletion strains, locus YOR106W, strain vam3, hits give low values): 0.997 | normalized growth (S. cerevisiae deletion strains, locus YOR136W, strain idh2, hits give low values): 1.04 | normalized growth (S. cerevisiae deletion strains, locus YOR144C, strain elg1, hits give low values): 1.01 | normalized growth (S. cerevisiae deletion strains, locus YOR184W, strain ser1, hits give low values): 1.05 | normalized growth (S. cerevisiae deletion strains, locus YOR231W, strain MKK1, hits give low values): 0.998 | normalized growth (S. cerevisiae deletion strains, locus YOR265W, strain rbl2, hits give low values): 1.02 | normalized growth (S. cerevisiae deletion strains, locus YOR270C, strain vph1, hits give low values): 1.03 | normalized growth (S. cerevisiae deletion strains, locus YOR290C, strain snf2, hits give low values): 0.985 | normalized growth (S. cerevisiae deletion strains, locus YOR316C, strain cot1, hits give low values): 1.01 | normalized growth (S. cerevisiae deletion strains, locus YPL051W, strain arl3, hits give low values): 1.03 | normalized growth (S. cerevisiae deletion strains, locus YPL078C, strain atp4, hits give low values): 1.04 | normalized growth (S. cerevisiae deletion strains, locus YPL106C, strain sse1, hits give low values): 1 | normalized growth (S. cerevisiae deletion strains, locus YPL240C, strain hsp82, hits give low values): 1.02 | normalized growth (S. cerevisiae deletion strains, locus YPL241C, strain CIN2, hits give low values): 0.998 and 0.996 | normalized growth (S. cerevisiae deletion strains, locus YPL256C, strain CLN2, hits give low values): 1.01 | normalized growth (S. cerevisiae deletion strains, locus YPR119W, strain clb2, hits give low values): 1.01 | normalized growth (S. cerevisiae deletion strains, locus YPR141C, strain kar3, hits give low values): 1.01 | normalized growth (S. cerevisiae deletion strains, locus YPR163C, strain tif3, hits give low values): 1.02 | normalized growth (S. cerevisiae deletion strains, locus YPR167C, strain met16, hits give low values): 1.02 | normalized growth (S. cerevisiae deletion strains, strain wtn01, hits give low values): 1.01 | normalized growth (S. cerevisiae strains, strain wild type, hits give low values): 1
